{
  "source": "PubChem BioAssay AID1460",
  "about": "(National Center for Advancing Translational Sciences (NCATS), 2008)",
  "note": "The campaign covered roughly 270,000 compounds. About 5,800 (2.1%) were called active. Inconclusive results (about 16%) are left out. For the sample, actives were picked, then their nearest neighbours and some compounds at random. Values without a mark were called inactive. Calls come from the whole dose curve; as a rule, active = well fitted inhibition curve with a large enough effect; inconclusive = small, poorly fitted or top-dose-only effect; inactive = flat fitted curve, though single readings scatter. % is set by controls: 0 for no effect and ±100 for the full control effect; potency is the fitted concentration of half-maximal effect.",
  "data": [
    {"target": "Microtubule-associated protein tau (Homo sapiens) (UniProt P10636)", "sequence (P10636 561-689 P618L limits assumed)": "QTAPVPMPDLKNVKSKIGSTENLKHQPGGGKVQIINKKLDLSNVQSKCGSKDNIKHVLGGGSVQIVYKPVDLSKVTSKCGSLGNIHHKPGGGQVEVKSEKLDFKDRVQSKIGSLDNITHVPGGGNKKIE", "experiment": "qHTS for Inhibitors of Tau Fibril Formation, Thioflavin T Binding; note: nearly all actives have a fitted effect of over 55% in size", "conditions": "recombinant tau K18 P301L, heparin-induced fibrillization, ThT fluorescence; series mostly up to 57.4 µM; activity, negative = inhibition: at the top concentration", "method_in_brief": "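Fibril formation assay: tau K18 P301L at 15 uM with trace Alexa 594 label, heparin inducer 20 uM, pH 7 sodium acetate buffer, 37 C for 6 hr; endpoint ThT signal.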", "units": {"activity, negative = inhibition": "%"}, "values": [
      {"smiles": "COc1ccc2c(c1)C(C)=CC(C)(C)N2C(=O)CNCc1ccc2c(c1)OCO2", "activity, negative = inhibition": -5.39},
      {"smiles": "Oc1ccccc1N1CCN(C(=S)NCc2ccccc2)CC1", "activity, negative = inhibition": -17.4},
      {"smiles": "Cc1ccc(NC(=O)CN2CCC(C(N)=O)CC2)cc1[N+](=O)[O-]", "activity, negative = inhibition": 1.4},
      {"smiles": "COc1cc(OC)nc(NC(=O)CCl)n1", "activity, negative = inhibition": 4.78},
      {"smiles": "OCCN1CCN(C(=S)c2ccc(-c3ccccc3)cc2)CC1", "activity, negative = inhibition": -13.5},
      {"smiles": "c1ccc(CNc2ncnc3[nH]ncc23)cc1", "activity, negative = inhibition": 3.06},
      {"smiles": "COc1cc(/C=N\\NC(=O)c2nonc2N)c(OC)cc1Br", "activity, negative = inhibition": -11.8},
      {"smiles": "COc1ccc(-c2csc(NC(=O)COC(=O)c3ccc(Br)o3)n2)cc1", "activity, negative = inhibition": -9.91},
      {"smiles": "CCOc1ccc(C(=O)N2CCN(CCc3ccccn3)CC2)cc1", "activity, negative = inhibition": -1.29},
      {"smiles": "CN(C(=O)CSc1nnc(NC(=O)Nc2ccccc2)s1)c1ccccc1", "activity, negative = inhibition": 2.89},
      {"smiles": "COC(=O)CCNc1ccc2c(c1)OCCO2", "activity, negative = inhibition": -10.3},
      {"smiles": "Cc1ccc(-c2nnc(SCc3ccccc3C)o2)cc1", "activity, negative = inhibition": -7.49},
      {"smiles": "CCC1=Nc2cc(C(=O)NCCCOC(C)C)ccc2Sc2ccc(C)cc21", "activity, negative = inhibition": 2.21},
      {"smiles": "Cc1ccc(S(=O)(=O)n2nc(C)c(S(=O)(=O)N3CCCCCC3)c2C)cc1", "activity, negative = inhibition": 5.02},
      {"smiles": "CCOC(=O)C1=C(c2ccc(OC)cc2)C(=O)c2ccccc2C1=O", "Potency": "14.1 µM (active)"},
      {"smiles": "CCOc1ccc(NCCC(=O)c2ccc3c(c2)OCO3)cc1", "Potency": "15.8 µM (active)"},
      {"smiles": "Cc1ccccc1CNC(=O)CCCn1nc(C)c2sc3ccccc3c2c1=O", "activity, negative = inhibition": 11.6},
      {"smiles": "Cc1ccccc1-n1c(C)cc(/C=C2\\NC(=O)NC2=O)c1C", "activity, negative = inhibition": -0.6},
      {"smiles": "Cc1cccc2c(=O)cc(CSc3ccccc3NC(=O)C(C)C)[nH]c12", "activity, negative = inhibition": -2.42},
      {"smiles": "CCOc1ccc(CC(=O)NCCc2csc3nc(-c4ccccc4F)nn23)cc1", "activity, negative = inhibition": -7.65},
      {"smiles": "Cc1[nH][nH]c(=O)c1C(c1ccc2c(c1)OCO2)c1c(C)[nH][nH]c1=O", "activity, negative = inhibition": -9.72},
      {"smiles": "C=CS(=O)c1sc(Cl)c(N2CCOCC2)c1[N+](=O)[O-]", "note": "(configuration not stated)", "Potency": "8.91 µM (active)"},
      {"smiles": "O=C1N/C(=C/c2cccs2)C(=O)N1Cc1ccc(F)cc1", "activity, negative = inhibition": 4.61},
      {"smiles": "COc1ccc(N2CCN(c3ccc([N+](=O)[O-])nc3)CC2)cc1", "Potency": "1.41 µM (active)"},
      {"smiles": "COc1ccc2nc(Nc3nc(-c4cc5ccccc5oc4=O)cs3)sc2c1", "activity, negative = inhibition": -4.36},
      {"smiles": "Cc1nc2ccc(S(=O)(=O)N(CC(=O)Nc3ccc(F)cc3)Cc3ccccc3)cc2s1", "activity, negative = inhibition": -5.37},
      {"smiles": "CNc1ccc(-c2nc(-c3ccccc3C)no2)cc1[N+](=O)[O-]", "activity, negative = inhibition": 1.98}
    ]}
  ]
}
